Rows were chosen to be rich in hits. Some 3% of all compounds tested hit in one or more screens of this group.
esBAF inh: inhibitors of esBAF chromatin remodeling in mouse ES cells. Bmi1-luciferase knock-in reporter, 24 h; 100% = twice the neutral-well signal. reporter increase, % at 12.5 µM. actives 2% (n = 350,000); in the data active = activation above about 40%; inconclusive = no clear call, values can overlap the other calls;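 also: a rise in the Bmi1 reporter signal indicates esBAF inhibition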
Wnt bcat act: activates Wnt/beta-catenin signaling in a reporter cell assay; activator, plate reader; AID 743398; actives 1.2% (n = 300,000); activation, % at 9.35 µM; in the data active = activation above about 30%, passing the limit was not always enough; inconclusive = no clear call, values can overlap the other calls
Vif imaging: blocks HIV Vif function. actives 0.35% (n = 340,000). inhibition, % at 7.49 µM. HEK293T cells, Vif self-association by quenched fluorescence, imaging, 24 h; in the data active = inhibition above about 50%, passing the limit was not always enough; inconclusive = no clear call, values can overlap the other calls; inactive = below about 31%
MITF TRPM1 HTS: increases MITF-driven TRPM1 promoter luciferase signal | SK-MEL-5 TRPM1-promoter luciferase, 24 h; % of positive control, neutral wells = 0 | activation, % at 12.5 µM | actives 0.75% (n = 300,000) | AID 588334;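 active = mean activation of at least 80% with every replicate also reaching 80%; inconclusive = mean reaches 80% but some replicate falls short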
Glyco luc inh: blocks N-linked glycosylation in D54 reporter cells; reporter increase, % at 12.5 µM; D54 ERlucT glycosylation luciferase reporter, 24 h; percent of 100 nM tunicamycin response; actives 0.23% (n = 360,000);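 active = mean luciferase reporter signal, scaled so untreated is 0 and the glycosylation-blocking control 100, at or above a set limit in every replicate; inconclusive = mean reaches the limit but not every replicate does; inactive = mean below the limit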;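 also: luciferase carries N-glycosylation sites so blocking glycosylation raises the light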
PfHsp90 yeast 2: inhibits growth of yeast expressing Plasmodium falciparum Hsp90; S. cerevisiae expressing PfHsp90, BacTiter-Glo ATP, 48 h; yeast lacking PDR1 and PDR3 efflux regulators; inhibition, % at 9.4 µM; actives 0.32% (n = 310,000); AID 504621;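 active = every replicate shows inhibition above about 80%, whatever the replicate mean, limit read from the data; inconclusive = mean inhibition reaches the set limit but some replicate falls short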
Hits are given with their value; . = inactive; ? = inconclusive; / = no result given.

SMILES | esBAF inh | Wnt bcat act | Vif imaging | MITF TRPM1 HTS | Glyco luc inh | PfHsp90 yeast 2
Cc1occc1C(=O)N/N=C/c1ccc2c(c1)OCO2 | . | 38 | . | . | . | .
Cc1cc(C)n(-c2nc(NCCCO)c3c4c(sc3n2)CCCC4)n1 | / | / | . | . | . | /
CCc1ccc(NC2=CC(=O)C(=O)c3ccccc32)cc1 | / | 33 | . | . | . | .
O=C1c2ccccc2NC(c2ccc(-c3cccs3)o2)N1O (stereo not drawn) | 66.6 | 59.1 | . | 82.5 | . | /
Cc1[nH]n(-c2cccc(Cl)c2)c(=O)c1C=NCc1ccco1 | / | . | . | 105 | . | .
O=C(COC(=O)c1ccc(O)cc1)NCCC1=CCCCC1 | / | . | . | . | . | .
Brc1ccccc1OCCCn1cnc2ccccc21 | 47.7 | . | . | 91.7 | . | .
Cc1ccc(C)c(NC(=O)CN(C)C(=O)c2cccc(S(=O)(=O)N3CCN(Cc4ccccc4)CC3)c2)c1 | . | . | . | . | . | .
COc1cc(/C=C/C(=O)c2ccc3c(c2)OCCO3)cc(OC)c1OC | . | . | . | / | 42.1 | .
Cc1ccc(NC(=O)c2ccc3ccccc3n2)nc1 | . | 77 | . | . | . | .
O=C(C1CC1)N1C[C@H]2[C@@H](c3ccccc31)[C@H](CO)N2C(=O)c1ccccc1F | . | / | / | / | / | /
CC(C)COc1ccc(Cc2cnc(N)nc2N)cc1 | . | . | . | . | . | .
CN(C(=O)CSc1nc2ccccc2c(=O)n1-c1ccccc1F)C1CCS(=O)(=O)C1 (stereo not drawn) | . | . | 62 | . | . | .
Cc1ccc(C(=O)NCCc2c[nH]c3ccccc23)s1 | 55.7 | . | . | / | . | .
COc1ccc(OCc2cc(C(=O)N3CCN(CC(=O)N(C)C)CC3)no2)c(Cl)c1 | . | . | . | . | . | .
CCc1ccc(-c2csc(NC(=O)Oc3ccccc3)n2)cc1 | / | . | . | . | . | .
Cc1ccc(S(=O)(=O)N(C)c2ccc(C(=O)NCC(c3ccco3)N(C)C)cc2)cc1 (stereo not drawn) | . | . | . | . | . | .
CCOC(=O)N/N=C\C=C\c1ccc2c(c1)OCO2 | / | 49.7 | . | . | . | .
COc1ccc(NC(=O)NCCN2CCCCC2)cc1 | . | . | . | / | . | .
S=C(NCCc1ccccc1)Nc1cnc2ccccc2c1 | 44 | . | . | . | . | .
COc1cccc(NC(=O)COC(=O)Cc2ccc(Br)cc2)c1 | / | . | . | . | . | .
CC(C)(C)c1ccc(C(=O)Nc2ccc(F)cc2)s1 | / | . | . | 91 | . | .
COc1ccc(-c2cc(C(=O)N3CCCCC3)no2)cc1OC | 58.6 | . | . | . | . | .
COc1cccc(N2[C@@H](CC(C)=O)c3ccc(/C=C/C(C)=O)cc3S2(=O)=O)c1 | . | . | . | . | 37.7 | /
COc1ccc(CN2[C@@H](CC(C)=O)c3ccc(/C=C/C(C)=O)cc3S2(=O)=O)cc1 | . | . | . | . | . | /
SMILES | esBAF inh | Wnt bcat act | Vif imaging | MITF TRPM1 HTS | Glyco luc inh | PfHsp90 yeast 2
CCN(CC(=O)Nc1ccc2c(c1)OCCO2)C(=O)c1ccc(Cl)cc1Cl | 71 | . | . | 109 | . | /
Cc1sc(NC(=O)c2ccco2)nc1-c1ccccc1 | / | / | . | 96 | . | .
Cc1cnc(NC(=O)c2cc(S(=O)(=O)N(C)C)ccc2N2CCCC2)s1 | . | . | . | / | 98 | /
CC(=O)Cc1nsc(NC(=O)c2ccc(COc3ccccc3Cl)o2)n1 | . | . | . | . | . | .
O=C(NCc1ccc2c(c1)OCO2)c1cc(-n2cnnc2)ccc1Cl | . | . | . | / | . | .
COc1cccc(C(=O)/C=C2\Sc3ccccc3N2C)c1 | 45 | . | . | . | . | .
Oc1ccccc1-c1nc(NC2CCCC2)c2ccccc2n1 | . | . | . | . | . | 115.2
CC(C)(C)c1ccc2c(c1)C(=O)c1ccccc1C2=O | . | ? | . | . | . | .
Cc1nc(CSc2nnc(N)s2)cs1 | / | . | . | . | . | /
COc1ccc(NC(=O)Nc2cc(C)ccc2OC)cc1 | . | / | . | . | . | .
O=C(O)c1ccc(-c2noc(-c3ccccc3C(F)(F)F)n2)cc1 | . | ? | . | . | . | .
Cc1sc(NC(=S)NC(=O)c2cccs2)nc1-c1ccc(C(C)C)cc1 | . | / | / | . | . | .
Cc1ccccc1OCC(O)CN1CCN(CCN2C(=O)c3cccc4cccc(c34)C2=O)CC1 (stereo not drawn) | / | . | / | . | . | .
CCOC(=O)N1CCN(C(=O)c2cc(COc3ccc(F)cc3F)on2)CC1 | / | . | . | . | . | .
C[C@@H]1CN([C@@H](C)CO)C(=O)Cc2cc(NC(=O)c3ccncc3)ccc2O[C@@H]1CN(C)S(=O)(=O)c1cccs1 | . | / | / | / | / | /
COCCn1c(SCc2nc3ccccc3s2)nc2ccccc21 | 103.9 | ? | . | . | . | .
CCc1cccc(NC(=O)c2cc(S(=O)(=O)N3CCCCC3)ccc2N2CCOCC2)c1 | . | . | . | / | . | /
N/C(=N\OC(=O)c1ccc2ccccc2c1)c1ccccc1Cl | 65 | 47 | . | ? | . | 100
CC(=O)c1ccc(-c2ccc(C(=O)NCC(c3ccco3)N(C)C)o2)cc1 (stereo not drawn) | 80 | . | . | . | . | .
CCSc1nnc(NC(=O)C(C)(C)C)s1 | 51 | . | . | . | . | .
O=C(COc1ccc([N+](=O)[O-])cc1)N(Cc1cccs1)C1CCS(=O)(=O)C1 (stereo not drawn) | . | . | . | . | . | .
COc1ccc(C2=NNC(c3cccs3)=Nc3ccc(OC)cc32)cc1 | 64.3 | / | . | . | . | .
COc1ccc(-c2csc(NC(=O)Nc3ccccc3)n2)cc1 | . | . | . | . | . | .
COc1ccc(CNC(=O)c2ccc(Br)cc2)cc1 | / | . | / | / | / | /
O=C(O)CN1C(=O)/C(=C/C=C/c2ccccc2)SC1=S | / | 49.0 | . | . | . | .
SMILES | esBAF inh | Wnt bcat act | Vif imaging | MITF TRPM1 HTS | Glyco luc inh | PfHsp90 yeast 2
CN(C)CCCNc1ncnc2scc(-c3ccccc3)c12 | / | 40 | . | . | . | .
Cc1ccc(C(=O)NC2CCCC2)s1 | / | . | . | . | . | .
Cc1noc(C)c1NC(=O)Nc1ccc2c(c1)C(=O)N([C@@H](C)CO)C[C@H](C)[C@H](CN(C)C(=O)Nc1ccccc1)OCCCC[C@H](C)O2 | . | / | / | / | / | /
CC(C)(C)c1ccc(OCc2ccc(C(=O)Nc3cccnc3)o2)cc1 | 63.1 | ? | . | . | 28.6 | .
CC(=O)N1CCc2c(sc3c2c(=O)n(-c2ccccc2)c(=O)n3Cc2ccccc2Cl)C1 | / | . | . | . | . | .
Cn1c(CN2CCCC2)nc2cc(NC(=O)Nc3ccccc3)ccc21 | . | . | . | ? | . | .
C=CCN1C(=O)CS/C1=C(\C#N)S(=O)(=O)c1ccc(C)cc1 | . | / | . | . | . | .
CC(C)Cn1cnc2c(SCc3ccccc3Cl)nc(N)nc21 | 55 | . | . | . | . | .
COC(=O)c1ccc(CSC2=NCCS2)cc1 | / | / | . | 84 | . | .
CCCCc1noc2c1/C(=N\O)CC(c1ccccc1)C2 (stereo not drawn) | 59 | . | . | . | . | .

Assay outcomes from PubChem.
